Screening data as filed in PubChem.
Sm TGR inh – qHTS Assay for the Inhibitors of Schistosoma Mansoni Peroxiredoxins; actives 3% (n = 360,000); Potency, µM (doses to about 114 µM), actives largely listed as inhibitors; purified TGR, DTNB reduction, TNB absorbance 405 nm; note: nearly all actives have a fitted effect of over 60% in size
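First, TGR (20 nM dispensed) and NADPH were mixed with compound. Second, a 15 min room-temperature incubation followed. Third, further NADPH and then DTNB were added to start the reaction. Finally, TNB absorbance was monitored kinetically.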
CHX counter – Cycloheximide Counterscreen for Small Molecule Inhibitors of Shiga Toxin. cell reporter, cycloheximide protein synthesis inhibition counterscreen. max response, %. actives 12% (n = 300,000). AID 2314, 2010; in the data active = max response mostly above about 13%, no sharp cut-off; inactive = mostly below about 14%; note: read at 38.3 µM for the half of the compounds with a filed dose
Pf growth 48h – Primary qHTS for delayed death inhibitors of the malarial parasite plastid, 48 hour incubation; Potency, µM (top dose mostly 28.7 µM), actives largely listed as inhibitors; actives 5.9% (n = 310,000); P. falciparum luciferase growth in erythrocytes, 48 h
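First compound was added to culture medium, then infected red cells at 0.1% parasitemia and 2% hematocrit (final). After incubation at 37 C under 5% CO2, luciferase detection reagent was dispensed and light output recorded.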
NS1 function inh – qHTS Assay for Inhibitors of Influenza NS1 Protein Function | Potency, µM (series often up to 46.1 µM) | actives 0.4% (n = 270,000); calls by dose curve; note: actives are rising curves; nearly all actives have a fitted effect of over 50% in size
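Recovery from NS1-induced slow growth read by OD600 in budding yeast switched to galactose assay medium (pH 6.0, -URA) at 1:100 dilution. Compound 23 nl per well; the matching strain lacking NS1 serves as control.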
Shiga inhibitor – A qHTS for Small Molecule Inhibitors of Shiga Toxin | Vero cells, Shiga toxin protein synthesis inhibition reporter | inhibition, % at 38.7 µM | actives 9.2% (n = 290,000) | AID 2315, 2010; in the data active = inhibition mostly above about 28%, no sharp cut-off; inactive = mostly below about 43%
Pf growth 96h – Primary qHTS for delayed death inhibitors of the malarial parasite plastid, 96 hour incubation; Potency, µM (series often up to 28.7 µM), usual class: inhibitors; P. falciparum luciferase reporter growth, 96 h; actives 6.9% (n = 320,000)
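P. falciparum expressing integrated firefly luciferase grown in erythrocytes (2% hematocrit, 0.05% parasitemia final) with compounds for 96 hours at 37 C, 5% CO2. Growth inhibition read as loss of luminescence after adding luciferase detection reagent.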
Of the large screens only hits and unclear results are named; the others gave an inactive call. Sampled rows, rich in hits. Any-hit rate of the full collection: about 21%. Unless noted, calls come from the whole dose curve; as a rule, active = well fitted curve in the direction sought with a large enough effect; inconclusive = small, poorly fitted or top-dose-only effect, or another doubt; inactive = no such curve, though single readings can be large; an effect the other way counts as inactive or inconclusive.

O=C(Nc1cccc(C(F)(F)F)c1)C(=O)N1CCCCC1	CHX counter 11.2, Pf growth 96h inconclusive
O=C(COc1ccccc1)N=C1SC2CS(=O)(=O)CC2N1c1ccc(F)cc1F (centres undefined)	none
COc1cc(C(=O)OCC(=O)Nc2cccc(S(=O)(=O)N3CCOCC3)c2)ccc1OCC(C)C	Pf growth 96h inconclusive (no result: CHX counter, NS1 function inh, Shiga inhibitor)
CN(CCc1ccccn1)Cc1ccc(Cl)cc1Cl	CHX counter 17
Cc1ccc(C)c(Cn2cc(CCC(=O)NC3CCCCC3)c3ccccc32)c1	none (no result: CHX counter, Pf growth 48h, NS1 function inh, Shiga inhibitor, Pf growth 96h)
O=[N+]([O-])c1ccc(S(=O)(=O)Nc2nc(-c3ccccc3)cs2)cc1	Pf growth 96h 6.6µM
COc1ccc(Nc2cc(C)c3ccc(O)cc3n2)cc1	CHX counter 46, Pf growth 48h 0.37µM, Shiga inhibitor 52, Pf growth 96h inconclusive
CC(NS(=O)(=O)c1cccc(S(=O)(=O)c2ccccc2)c1)C(=O)O (centres undefined)	none
CCOC(=O)c1nc(-c2ccccc2)oc1N(C)C	CHX counter 17 (no result: Pf growth 96h)
CCN(CC)C(=O)c1cc(-c2ccc3c(c2)OCO3)on1	CHX counter 62, Shiga inhibitor 77, Pf growth 96h inconclusive
COc1cc2c(cc1OC)-c1cc(NC3CCCC3)nc(=O)n1CC2	Pf growth 48h inconclusive
COc1ccccc1OCC(=O)N1CCCC(Nc2ccc(C)c(C)c2)C1 (centres undefined)	none
NC(=O)c1ccc(-c2noc(-c3cccc(Cl)c3)n2)cc1	none (no result: CHX counter, NS1 function inh, Shiga inhibitor)
C#CCSc1nnc(-c2ccc(O)cc2)o1	CHX counter 53, Shiga inhibitor 62 (no result: NS1 function inh)
O=C(O)Cc1ccc(C(=O)c2ccccc2)s1	none (no result: Pf growth 48h)
C#C[C@]1(OC(C)=O)CC[C@H]2[C@@H]3CCC4=CC(=O)CC[C@@H]4[C@H]3CC[C@@]21C	none (no result: Sm TGR inh, Pf growth 48h, NS1 function inh, Pf growth 96h)
COC(=O)c1ccc([C@H]2Nc3ccc(S(=O)(=O)Nc4ccc(F)cc4)cc3[C@H]3C=CC[C@H]32)cc1	Sm TGR inh 32µM (no result: CHX counter, Pf growth 48h, NS1 function inh, Shiga inhibitor, Pf growth 96h)
CCN(CC)CCC(c1ccc(N(C)C)cc1)c1c(O)cc(OC)cc1OC (centres undefined)	Pf growth 48h 1.2µM, NS1 function inh inconclusive, Pf growth 96h 1.5µM
CC1=C[C@@H]2c3cccc4[nH]cc(c34)C[C@H]2N(C)C1	Sm TGR inh 2.2µM, Pf growth 96h inconclusive (no result: Pf growth 48h)
COc1ccc(C2=NN(C(=O)CSc3nc(=O)n4cccc(C)c4n3)C(c3ccc(C)cc3)C2)cc1 (centres undefined)	Pf growth 48h 12µM, Pf growth 96h inconclusive (no result: CHX counter, NS1 function inh, Shiga inhibitor)
COc1ccc(-c2cc(C(F)(F)F)c(C#N)c(=O)[nH]2)cc1	none
CCCC(=O)NC(Oc1ccccc1Cl)C(Cl)(Cl)Cl (centres undefined)	Sm TGR inh 12.6µM
COc1ccc(-n2nc(C(=O)N3CCN(c4ccccc4OC)CC3)c3c4ccccc4n(C)c3c2=O)cc1Cl	none (no result: CHX counter, Pf growth 48h, NS1 function inh, Shiga inhibitor, Pf growth 96h)
COCC(C)NCc1ccccc1C (centres undefined)	Pf growth 96h 11.7µM
Cn1nnc(NC(=O)c2ccc3ccccc3c2)n1	CHX counter 30, Pf growth 48h inconclusive, Shiga inhibitor active, Pf growth 96h inconclusive
COc1ccc(N2CCN(CCCNC(=O)C(=O)c3c(C)[nH]c4ccccc34)CC2)cc1	Pf growth 48h 5.2µM, Pf growth 96h inconclusive
O=C(O)Cc1ccc(NC2(c3ccccc3)C(=O)c3ccccc3C2=O)cc1	none (no result: CHX counter, Pf growth 48h, NS1 function inh, Shiga inhibitor, Pf growth 96h)
COc1cc(C(=O)N/N=C(\Cc2ncc[nH]2)c2ccccc2)cc(OC)c1OC	Pf growth 48h inconclusive (no result: NS1 function inh)
COc1cc(C)cc2oc(=O)c(CC(=O)N3CCN(C(=O)C4COc5ccccc5O4)CC3)c(C)c12 (centres undefined)	Pf growth 48h inconclusive
O=C(Cc1cccs1)N(CC1CCCO1)C1(C(=O)NC2CCCC2)CCCCC1 (centres undefined)	Pf growth 96h inconclusive (no result: NS1 function inh)
C=CCNc1oc(-c2cccc3ccccc23)nc1C#N	Sm TGR inh inconclusive, CHX counter 46, Shiga inhibitor 45, Pf growth 96h inconclusive
